According to PubChem BioAssay (NCI):
About 79,000 compounds went through this panel and 15% of them were active in at least one assay; those are over-represented in the sample as a whole. Activity calls are given as the source filed them. Rule as the data show it: active = growth inhibition above about 70%; inactive = the rest. Where a SMILES comes first, the peptide text is derived from it. [ ]: non-standard residue; d: D form. The star is where a group is joined. ξ: configuration not given here. X14 = COC1=CC(=O)N(C(=O)C(O*)C(C)C)C1Cc1ccccc1; ξNMe2Val = CC(C)C(C(=O)*)N(C)C; NMeV = CN[CH](C(=O)O)C(C)C

Experiments:
[1] = NCI Yeast Anticancer Drug Screen. Data for the rad50 strain (AID 155);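 also: 0% = growth of vehicle-only cultures of the same strain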; settings: S. cerevisiae rad50 strain growth inhibition; at 50.0 µM; hits give high values
Method in brief: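 Readout: growth inhibition relative to vehicle-treated cultures. Compound exposure was carried out in a genetically defined yeast strain deficient in DNA damage repair.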

[2] = NCI Yeast Anticancer Drug Screen. Data for the mec2-1 strain (AID 157); settings: S. cerevisiae mec2-1 strain, at 50.0 µM, hits give high values
Method in brief: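 Readout is yeast growth inhibition, normalised to vehicle-treated controls, in the mec2-1 strain exposed to compound.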

[3] = NCI Yeast Anticancer Drug Screen. Data for the sgs1 mgt1 strain (AID 161);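 also: 0% = growth of cultures given vehicle only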; settings: S. cerevisiae sgs1 mgt1 strain, at 50.0 µM, hits give high values
Method in brief: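 Percent growth inhibition was derived by comparing compound-exposed mutant yeast with vehicle-exposed cultures. The strain carries alterations in DNA damage repair.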

[4] = NCI Yeast Anticancer Drug Screen. Data for the cln2 rad14 strain (AID 165);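 also: 0% = growth equal to vehicle treated cultures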; settings: S. cerevisiae cln2 rad14 strain, at 50.0 µM, hits give high values
Method in brief: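 Relative to vehicle controls, growth inhibition of compound-treated cln2 rad14 yeast was recorded.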

[5] = NCI Yeast Anticancer Drug Screen. Data for the bub3 strain (AID 167); settings: S. cerevisiae bub3 mutant strain, at 50.0 µM, hits give high values
Method in brief: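 Readout: yeast growth inhibition, expressed relative to vehicle-only wells. The test organism is a mutant strain from a panel with lesions in DNA repair or checkpoint genes.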

[6] = NCI Yeast Anticancer Drug Screen. Data for the mlh1 rad18 strain (AID 175); settings: S. cerevisiae mlh1 rad18 strain growth inhibition; at 50.0 µM; hits give high values
Method in brief: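 Test agents were incubated with a yeast strain of defined genotype (DNA damage repair defect). Inhibition of growth was derived by comparison with vehicle-exposed cultures.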

Measured: growth inhibition

COC1=CC(=O)N(C(=O)C(OC(=O)C2CCCN2C(=O)C2CCCN2C(=O)C(C(C)C)N(C)C(=O)C(NC(=O)C(C(C)C)N(C)C)C(C)C)C(C)C)C1Cc1ccccc1 (stereo unspecified) (ξNMe2Val-V[NMeV]PP-X14; configuration not given here)
inactive: [1] 16.9% | [2] -21.4% | [3] -4.25% | [4] -7.6% | [5] 28.9% | [6] -32.6%

CCC1(/C=C/C(C)C)C(=O)NC(=S)NC1=O
inactive: [1] -0.75% | [2] 4.55% | [3] -0.8% | [4] 0.85% | [5] 0.05% | [6] 2.8%

COCC(C)OC(=O)Cc1ccccc1 (stereo unspecified)
inactive: [1] -10.9% | [2] -8.2% | [3] -8.6% | [4] -85.6% | [5] -49.1% | [6] -31.1%

S=C(N/N=C\c1cccc(I)c1)NC1CN2CCC1CC2 (stereo unspecified)
inactive: [1] 19.1% | [2] 3.25% | [3] 14.4% | [4] 14.8% | [5] 3.2% | [6] 13.9%

CC(=O)Nc1ccc2c(c1)C(=O)c1cc(NC(C)=O)ccc1-2
inactive: [1] 24.4% | [2] -10.1% | [3] -13.6% | [4] 1.55% | [5] -2.75% | [6] -7.5%

CC(C)(C)P(O)(=S)c1ccccc1 (stereo unspecified) (tested in a mixture with another compound)
inactive: [1] 2.65% | [2] 2.1% | [3] 1.9% | [4] -34.2% | [5] -24.6% | [6] 5.35%

O=NN1CCCCCCC1C(=O)O (stereo unspecified)
inactive: [1] 1.3% | [2] 6.55% | [3] -14.7% | [4] -22.8% | [5] 9.15% | [6] 19.5%

CN(C)CCNC(=O)c1cc([N+](=O)[O-])cc2c1Oc1ccccc1O2
inactive: [1] -7.05% | [2] -12.6% | [3] -7.35% | [4] 16.9% | [5] -7.2% | [6] -7.3%

COC1OOC(OC)c2ccccc2-c2ccccc21 (stereo unspecified)
inactive: [1] -15.3% | [2] -9.7% | [3] 4.1% | [4] -14.1% | [5] 15.5% | [6] 4.15%

Nc1nc(-c2cccc(S(=O)(=O)F)c2)cs1
inactive: [1] 42.5% | [2] 20.8% | [3] 55.5% | [4] 41.5% | [5] 51.1% | [6] 34.6%

CC(=O)CC(C)=O.CC(=O)CC(C)=O.CC(=O)CC(C)=O.[Tb]
inactive: [1] -0.8% | [2] -7.7% | [3] -3.95% | [4] 26.8% | [5] -2.95% | [6] -19.8%

COC(=O)c1cncn1C(C)c1cccc2ccccc12 (stereo unspecified)
active: [1] 90.7% | [2] 91% | [3] 79.2% | [5] 88.2% | [6] 89.3%
inactive: [4] 59%

c1cc(C2O[C@H]3CCCN3[C@@H]2c2ccncc2)ccn1 (stereo partly specified)
inactive: [1] -30.6% | [2] -17.9% | [3] 1.15% | [4] 2.85% | [5] -14.8% | [6] -25.4%

CCN(CC)P(=O)(N1CC1(C)C)N1CC1(C)C (stereo unspecified)
inactive: [1] 1.85% | [2] 0.75% | [3] 1.4% | [4] 2.35% | [5] -4.6% | [6] 1.35%

O=P1(N(CCCl)CCCl)Oc2ccc(Cl)cc2Sc2c(ccc(Cl)c2Cl)O1 (stereo unspecified)
inactive: [1] 43.5% | [2] 7.9% | [3] 40.5% | [4] 40.5% | [5] 35.4% | [6] 46.7%

CNC(=O)Oc1cccc2c(OC3OC(CO)C(O)C(O)C3O)cccc12 (stereo unspecified)
inactive: [1] -25.5% | [2] 19.4% | [3] -12.8% | [4] -16.7% | [5] 2.05% | [6] -23.9%

ClCc1ccccc1
inactive: [1] 40% | [2] 8.8% | [3] 4.9% | [4] -19.7% | [5] 30.6% | [6] 22.5%

CC(=O)OC(C[N+](=O)[O-])C(Cl)(Cl)Cl (stereo unspecified)
inactive: [1] 5.7% | [2] 3.25% | [3] 2.25% | [4] -0.7% | [5] 8.4% | [6] 2.95%

CCOC(=O)/C(=C\c1ccc(N(C)C)cc1)[Se]c1ccccc1
inactive: [1] 12.7% | [2] -2.8% | [3] -0.3% | [4] 5% | [5] 18.6% | [6] 56.4%

CN1C2CCC1CC(OC(=O)/C=C\c1ccccc1)C2 (stereo unspecified)
inactive: [1] 29% | [2] -7.7% | [3] -5.45% | [4] 1.95% | [5] 8.45% | [6] 9.6%

CC(=O)OCC1OC(S[As](C)C)C(OC(C)=O)C(OC(C)=O)C1OC(C)=O (stereo unspecified)
inactive: [1] -2.85% | [2] 13.8% | [3] -8.3% | [4] 10.9% | [5] 6.4% | [6] 36.8%

CN(C)C(=O)Sc1c(Cl)cc(Cl)cc1S(=O)(=O)F
inactive: [1] 43.1% | [2] 6.9% | [3] 56% | [4] 32.6% | [5] -3.2% | [6] 20.6%

CO[C@@]12[C@@H]3N[C@@H]3CN1C1=C(C(=O)C(NCCC#N)=C(C)C1=O)[C@@H]2COC(N)=O
inactive: [1] -15.8% | [2] 13.2% | [3] -13.1% | [4] 10.6% | [5] -5.3% | [6] 55.6%

CN(C)C(=O)O/N=C(\c1ccccc1)C(F)(F)F
inactive: [1] 35.7% | [2] -0.15% | [3] 20.5% | [4] 15.4% | [5] 20.7% | [6] 30.6%

N/C(=N\N=C\c1ccc(O)cc1O)N[N+](=O)[O-]
inactive: [1] 12.2% | [2] -0.85% | [3] -3.45% | [4] -41.7% | [5] 3.65% | [6] 4.1%

O=c1[nH]cnc2c1ncn2-c1ccc(N(CCCl)CCCl)cc1
inactive: [1] 4.3% | [2] 12.7% | [3] 16% | [4] -20.5% | [5] -12.2% | [6] 15.2%

O=S(=O)(O)C1CCC(O)C2[N-]CCCC21.O=S(=O)(O)C1CCC(O)C2[N-]CCCC21.[Ni+2] (stereo unspecified)
inactive: [1] 50.8% | [2] -4.3% | [3] 27.9% | [4] -13.4% | [5] 8.4% | [6] 23.9%

CCC1CC[Si](C)(C)CC12C(=O)NC(=O)NC2=O (stereo unspecified)
inactive: [1] 0.85% | [2] -2.25% | [3] 11.5% | [4] 1.65% | [5] 12.9% | [6] -0.55%

CCCCCCC(Cn1ccnc1)c1ccc(Br)cc1 (stereo unspecified)
active: [1] 98.2% | [2] 98.8% | [3] 95.8% | [4] 98.3% | [5] 99.5% | [6] 91.7%

O=C1NC(=O)C(Cc2ccc3c(c2)OCO3)C(=O)N1
inactive: [1] -6.05% | [2] -9.5% | [3] 4.95% | [4] -62.9% | [5] 7.35% | [6] 8.15%

CCC1CN1CCC(=O)Nc1ccccc1 (stereo unspecified)
inactive: [1] -2.8% | [2] -13.1% | [3] -14.2% | [4] -35.2% | [5] -17.6% | [6] 6.3%

O=C1OCC2(CO)SC(c3ccccc3)NC12 (stereo unspecified)
inactive: [1] -11.1% | [2] -0.3% | [3] -17.1% | [4] -20.6% | [5] -4.6% | [6] -7.45%

c1ccc(-c2ccc[n+](CC[n+]3cccc(-c4ccccn4)c3)c2)nc1
inactive: [1] 0.3% | [2] -9.4% | [3] -25.4% | [4] -11.4% | [5] -0.1% | [6] 8.45%

CC1=C(C)C(=O)O[C@@H]([C@](C)(O)[C@]2(O)CC[C@@]3(O)[C@@H]4C[C@H]5O[C@]56CC=CC(=O)[C@]6(C)[C@H]4CC[C@]23C)C1
inactive: [1] 45.1% | [2] 64.7% | [3] 43.8% | [4] 27.3% | [5] 45.9% | [6] 40.2%

O=Cc1ccccc1O.[Zn+2]
inactive: [1] 9.25% | [2] 6.2% | [3] 2.8% | [4] 3.6% | [5] 0.75% | [6] 1.6%

NC(=O)c1cccc([As]=O)c1 (stereo unspecified)
inactive: [1] -11.4% | [2] 17.4% | [3] 13.8% | [4] -18.6% | [5] 0.85% | [6] -17.6%

C/C=C\CC1(C/C=C/C)C(=O)NC(=O)NC1=O
inactive: [1] 2.25% | [2] -7.45% | [3] -5.05% | [4] -17.6% | [5] -8.9% | [6] 1.25%

O=C1CCCN1CC#CCN1CCCC1
inactive: [1] -13.8% | [2] -20.9% | [3] 16.9% | [4] 3.3% | [5] 8.55% | [6] 6.2%

Cc1cccnc1NN=O
inactive: [1] -8.25% | [2] -23.9% | [3] -23.8% | [4] 10% | [5] -20.2% | [6] 13.6%

C=CCNC(=O)C(Br)C(C)C (stereo unspecified)
inactive: [1] -9.8% | [2] -40.8% | [3] -10.6% | [4] 22.9% | [5] -26.9% | [6] -8.2%

C=C1[C@@H](C)[C@H]2[C@H](Cc3ccccc3)NC(=O)[C@]23OC(=O)/C=C/[C@H](O)CCC[C@@H](C)C/C=C/[C@H]3[C@@H]1O
inactive: [1] 53.4% | [2] 25.8% | [3] 24.6% | [4] 39% | [5] 58.8% | [6] 58.5%
